BoNT A protease = inhibitors of Botulinum neurotoxin A light chain protease; multiplex microsphere protease substrate cleavage, flow cytometry; inhibition, % at 10 µM; 360,000 tested, 0.17% active; further: plate controls were buffer without enzyme for full effect and enzyme alone for no effect
PriA SSB inh = inhibitors of Klebsiella pneumoniae PriA binding to SSB C-terminal tail; inhibition, % at 33 µM; AlphaScreen SSBct-PriA binding, biotinylated peptide; 430,000 tested, 0.6% active; AID 1272365; in the data active means inhibition mostly above about 37%, no sharp cut-off; inactive means mostly below about 20%;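 further: plate controls were negative control peptide for no effect and reference peptide for full effect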
MazEF act = MazEF (E. coli) toxin RNase activation. 350,000 tested, 0.32% active. P0AE70. AID 504720. FAM/BHQ RNA-DNA oligo cleavage fluorescence, 5 h. activation, % at 20 µM; in the data active means activation above about 50%
BoNT F protease = inhibitors of Botulinum neurotoxin F light chain protease; Multiplex microsphere protease cleavage assay, flow cytometry; inhibition, % at 10 µM; 360,000 tested, 0.22% active; AID 588497; in the data active means inhibition above about 35%, passing the limit was not always enough; inconclusive means no clear call, values can overlap the other calls; further: plate controls were buffer without enzyme for full effect and enzyme alone for no effect
Bead autofluor = compound fluorescence in toxin protease inhibitor counterscreen; compound autofluorescence counterscreen, microsphere flow cytometry; stronger effect = higher value; fluorescence intensity (test concentration not listed); 360,000 tested, 3.1% active; AID 624483; in the data active means fluorescence intensity above about 16000; inconclusive means no clear call, values can overlap the other calls
Anthrax LF prot = inhibitors of Bacillus anthracis lethal factor protease. P15917. multiplex microsphere protease cleavage assay, LF. inhibition, % at 10 µM. 360,000 tested, 0.12% active. AID 588501; further: plate controls were buffer without enzyme for full effect and enzyme alone for no effect
Numbers without * were called inactive; ? = inconclusive; . = no result shown; ! = not active in a repeat. Shown are actives, neighbours in structure and some others; about 3.3% of the full set was active somewhere. Unless noted, no stated cut-off is given here; in the data, active means inhibition above about 30%; inconclusive means no clear call, values can overlap the other calls; inactive means below that.

SMILES	BoNT A protease	PriA SSB inh	MazEF act	BoNT F protease	Bead autofluor	Anthrax LF prot
COc1ccc(C(=O)CC2OC(=O)c3ccccc32)cc1OC (centres undefined)	?	-13	8	0	21822*	-2
COc1ccc(-n2c(Cn3nc(C(F)(F)F)cc3C)n[nH]c2=S)cc1	0	-9	1	5	2060	1
COc1ccccc1C(=O)N1CCN(c2oc(-c3ccco3)nc2C#N)CC1	.	-9	.	.	.	.
CCOc1ccc(NC(=O)c2ccco2)cc1	?	-9	7	-5	24897*	1
Oc1ccc(Cl)c2cccnc12	-1	-4	9	-7	2917	-6
CCn1c(=O)c(C(=O)CN2CCCc3ccccc32)c(N)n(Cc2ccccc2)c1=O	?	-8	9	2	32189*	12
CSc1nc2ccc3nc(Nc4nc5c(F)cc(F)cc5s4)sc3c2s1	.	0	.	.	.	.
O=C(c1ccc(Br)o1)N1CCN(C/C=C/c2ccccc2)CC1	0	0	1	-3	9557	-5
O=C(CSc1ccccn1)N1CCN(c2cccc(Cl)c2)CC1	-1	-5	5	-6	9783	-5
Cc1oc(-c2cc(Cl)cc(Cl)c2)cc1-c1nn2c(-c3ccccc3)nnc2s1	.	-14	.	.	.	.
O=C(Nc1nnc(Cc2cccs2)o1)c1ccc(S(=O)(=O)N2CCOCC2)cc1	.	79*	.	.	.	.
CCC(=O)N(CC)C1=C(O)c2ccccc2C(=O)C1=O	0	-11	-6	-2	20676*	1
CCOC(=O)C1=C(Cn2cnc3ccccc32)NC(=O)NC1c1ccc(OC)cc1 (centres undefined)	-1	-19	-8	-1	16933*	2
CC(C)(C)C(=O)CN1CCN(C2c3ccccc3-c3ccccc32)CC1	-6	-6	-8	-8	21967*	-8
CC(=O)Nc1ccc(NC(N)=Nc2nc(C)cc(C)n2)cc1	.	-2	.	.	.	.
COc1ccccc1NS(=O)(=O)c1cccc(NC(=O)Nc2cccc(Cl)c2)c1	1	-3	77*	0	2487	0
COc1cc(Cl)c(C)cc1NC(=O)CCCN1C(=O)CCC1=O	1	1	2	-2	19155*	-3
COCCNC(=S)NCc1ccc2c(c1)cc(C)n2C	.	58	.	.	.	.
CCCCNC(=O)NC12CC3CC(CC(C3)C1)C2	-1	-2	2	-4	2272	0
Cc1ccc(C(=O)CN(C(=O)c2ccc(Cl)c(Cl)c2)N2C(=O)C3CCCCC3C2=O)cc1C (centres undefined)	?	-10	2	-3	20975*	0
CC(C)CCN1C(=O)C(C)(C)COc2ccc(NC(=O)c3cccs3)cc21	.	32	.	.	.	.
CCC(=O)Nc1ccc(SCc2ccccc2Cl)nn1	.	-10	.	.	.	.
COc1cc(NCCC(=O)c2cccs2)c(OC)cc1Cl	-1	39*	1	-1	4271	-4
CCS(=O)(=O)c1ccc(-c2ccc(NC(=O)c3c(F)cccc3Cl)cc2)nn1	.	-7	.	.	.	.
COc1ccc(NC(=O)c2cccnc2)c(OC)c1	?	-4	2	2	20616*	-1
SMILES	BoNT A protease	PriA SSB inh	MazEF act	BoNT F protease	Bead autofluor	Anthrax LF prot
COc1cc(Sc2ccc(C)cc2)c(OC)cc1N	22	79*	8	-48	2436	-9
C=CCN1C(=O)C(Cc2ccccc2)S/C1=N/N=C\c1ccccc1 (centres undefined)	.	56*	.	.	.	.
O=C(Nc1nccs1)c1ccc(S(=O)(=O)N2CCCCCC2)cc1	.	0	.	.	.	.
COc1ccccc1CNCC(O)(c1ccc(F)cc1)c1ccc(F)cc1	-1	-6	3	-12	3812	8
CCOC(=O)c1[nH]c(C)c(C(=O)N(C)C)c1C	0	-9	12	-1	10788	-3
O=C(NCCc1csc2nc(-c3cccs3)nn12)NC1CCCCCC1	.	5	.	.	.	.
Cc1nn(Cc2ccc(Cl)c(Cl)c2)c(C)c1NC(=O)c1cc(-c2ccco2)on1	-2	-4	-1	-4	21457*	-1
COc1ccc(S(=O)(=O)NCc2ccco2)cc1C(=O)O	.	38*!	.	.	.	.
O=C(COC(=O)c1ccc(Cl)c([N+](=O)[O-])c1)NC1CCCC1	-2	-4	7	-2	4070	-1
O=C(c1ccc(Cl)cc1)c1oc2ccccc2c1CS(=O)c1ccc(Cl)cc1 (centres undefined)	?	18	5	1	22309*	-1
Cc1nc(-c2ccccc2)sc1C(=O)Nc1ccc(-c2ccc(=O)n(C)n2)cc1	.	-3	.	.	.	.
Cc1ccccc1NC(=O)N(C1=NCCC1)c1cccc(F)c1	.	-14	.	.	.	.
CCCN(Cc1cc2ccc(C)cc2[nH]c1=O)S(=O)(=O)c1ccccc1	0	14	3	1	2886	3
Cc1ccc(NC(=O)CN(Cc2ccccc2)S(C)(=O)=O)cc1C	0	-16	-2	-1	20638*	1
CC12CN(C(=O)c3ccc(Cl)cc3)C3(C#N)CC1CCC23C (centres undefined)	?	-18	-4	-12	22214*	-1
Nc1c(-c2ccc(Cl)cc2)cnn1-c1cccc([N+](=O)[O-])c1	-1	-13	0	-9	9876	-9
O=S(=O)(NCc1nccc(N2CCOCC2)n1)c1cccs1	.	-1	.	.	.	.
Cc1cccc(N2C(=O)CC(N3CCN(C(=O)c4ccccc4)CC3)C2=O)c1 (centres undefined)	0	-12	6	0	23162*	-1
CCOc1ccccc1NC(=O)C1CC2CCCC(C1)C2=O (centres undefined)	-3	-6	1	-6	23703*	-4
CC(CCc1ccccc1)C(=O)NO (centres undefined)	0	-9	-2	2	23384*	1
Oc1c(I)cc(I)c2cccnc12	0	58*	-5	7	5783	0
CCN(CC)S(=O)(=O)c1ccc(F)cc1	?	-4	-2	-2	17034*	0
Cc1nc2ccccc2n1/N=C/c1cccnc1	-3	.	-7	-3	24451*	-4
COc1ccc(-c2cnc(SCC(=O)Nc3nc(C(C)(C)C)cs3)n2Cc2ccco2)cc1	1	25	-4	-3	3459	-5
COc1ccc(-c2c(C#N)c(SCC(=O)NC[C@H]3CCCO3)nc3c2C(=O)CC(C)(C)C3)cc1	.	8	.	.	.	.
SMILES	BoNT A protease	PriA SSB inh	MazEF act	BoNT F protease	Bead autofluor	Anthrax LF prot
O=C(Nc1ccc(S(=O)(=O)N2CCC(c3nc4ccccc4[nH]3)CC2)cc1)c1c(F)cccc1F	.	-15	.	.	.	.
COc1ccccc1OCc1nnc(SCC(=O)c2cc(Cl)ccc2OC)o1	?	-30	-3	3	21782*	1
Nc1nc(Cl)cc(N2CCC(c3cc(-c4ccc(Cl)cc4Cl)n[nH]3)CC2)n1	-2	-14	-8	-6	21717*	-3
COc1cccc(NC(=O)N2CCC(CSc3ccccn3)CC2)c1OC	.	2	.	.	.	.
Cc1nnc(SCCn2c(Br)nc3c2c(=O)n(C)c(=O)n3C)s1	-1	-1	9	-17	5889	-7
CC(=NNC(=S)N1CC2CCC(CC2)C1)c1cnccn1	40*	-11	6	59*	3454	54*

High-throughput results: PubChem, several laboratories
